From the supplement of paper PMC11634586
Structures can show the parent of a compound that is named as a salt. Unmarked numbers belong to inactive results.

test system: NCI-H1688; experiment: inhibition of cell viability relative to untreated control (fraction); higher = stronger growth inhibition, active = 0.5 or more; details: 30 µM; 24 h
Summary of the method: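 Values are inhibition of cell viability expressed as a fraction, derived from viability normalised to untreated cells. NCI-H1688 small cell lung cancer cells in 96-well plates were exposed to a natural compound library (TargetMol) at 30 µM for 24 h at 37°C with 5% CO2, and Cell Counting Kit-8 absorbance at 450 nm was then read.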

| Structure (SMILES) | inhibition of cell viability |
| --- | --- |
| CCOC(=O)/C=C/c1ccc(O)c(OC)c1 [Ethyl ferulate] | -0.0133 |
| Cc1ncc(C[n+]2csc(CCO)c2C)c(N)n1 [Thiamine hydrochloride] | -0.123 |
| COc1cc(C(=O)O)cc(OC)c1O [Syringic acid] | 0.0408 |
| Nc1ncnc2c1ncn2[C@@H]1O[C@H](CO)C[C@H]1O [Cordycepin] | -0.154 |
| O=C(O)CCC(=O)O [Succinic acid] | 0.0297 |
| C[C@@]12C[C@@]3(O)O[C@@H](O1)[C@]1(COC(=O)c4ccccc4)[C@H]3C[C@@]12O[C@@H]1O[C@H](CO)[C@@H](O)[C@H](O)[C@H]1O [Paeoniflorin] | 0.068 |
| Cn1cnc2c1c(=O)[nH]c(=O)n2C [Theobromine] | 0.0986 |
| C=C1C[C@@]23CC[C@H]4[C@@](C)(CCC[C@@]4(C)C(=O)O[C@@H]4O[C@H](CO)[C@@H](O)[C@H](O)[C@H]4O)[C@@H]2CC[C@]1(O[C@@H]1O[C@H](CO)[C@@H](O)[C@H](O)[C@H]1O[C@@H]1O[C@H](CO)[C@@H](O)[C@H](O)[C@H]1O)C3 [Stevioside] | -0.031 |
| CC(C)=C1C/C=C(\C)CC/C=C(\C)CC1=O [Germacrone] | 0.245 |
| CC(C)(CO)C(O)C(=O)NCCCO (stereo unspecified) [Panthenol] | 0.0837 |
| COc1ccc(/C=C\c2cc(OC)c(OC)c(OC)c2)cc1O [Combretastatin A4] | 0.823 (active) |
| COc1c(O)cc2oc3cc(O)c(CC=C(C)C)c(O)c3c(=O)c2c1CC=C(C)C [Mangostin] | 1 (active) |
| O[C@H]1[C@H]2c3cc4c(cc3CN3CCC(=C[C@@H]1O)[C@H]23)OCO4 [Lycorine chloride] | 0.931 (active) |
| Cn1c(=O)c2[nH]cnc2n(C)c1=O [Aminophylline] | 0.644 (active) |
| NCCc1ccc(O)c(O)c1 [Dopamine hydrochloride] | 0.0465 |
| C[C@H]1COC2=C1C(=O)C(=O)c1c2ccc2c1CCCC2(C)C [Cryptotanshinone] | 1 (active) |

| Structure (SMILES) | inhibition of cell viability |
| --- | --- |
| C=CCc1ccc(O)c(OC)c1 [Eugenol] | -0.184 |
| C[C@@H]1O[C@@H](O[C@H]2[C@H](Oc3cc(O)c(C(=O)CCc4ccc(O)cc4)c(O)c3)O[C@H](CO)[C@@H](O)[C@@H]2O)[C@H](O)[C@H](O)[C@H]1O [Naringin dihydrochalcone] | -0.031 |
| COc1c(C)c2c(c(O)c1C/C=C(\C)CCC(=O)O)C(=O)OC2 [Mycophenolic acid] | 0.841 (active) |
| CC12CCC(CC1=O)C2(C)C (stereo unspecified) [Camphor] | -0.239 |
| O=C(O)C1=C[C@@H](O)[C@@H](O)[C@H](O)C1 [Shikimic Acid] | 0.0707 |
| COc1cc(/C=C/C(=O)CC(=O)/C=C/c2ccc(O)c(OC)c2)ccc1O [Curcumin] | 0.315 |
| O=C(/C=C/C=C/c1ccc2c(c1)OCO2)N1CCCCC1 [Piperine] | -0.249 |
| C[C@H]1[C@H](C)CC[C@]2(C(=O)O)CC[C@]3(C)C(=CC[C@@H]4[C@@]5(C)C[C@@H](O)[C@H](O)[C@@](C)(CO)[C@@H]5CC[C@]43C)[C@H]12 [Asiatic acid] | 0.00351 |
| C[C@H]1[C@@H](O)O[C@@H]2O[C@@]3(C)CC[C@H]4[C@H](C)CC[C@@H]1[C@@]24OO3 [Dihydroartemisinin] | 0.644 (active) |
| NCCCNCCCCNCCCN [Spermine] | -0.283 |
| C[C@@H]1CCCCCCCCCCCCC(=O)C1 [Muscone] | -0.148 |
| CC[C@]1(O)C[C@@H]2CN(CCc3c([nH]c4ccccc34)[C@@](C(=O)OC)(c3cc4c(cc3OC)N(C)[C@H]3[C@@](O)(C(=O)OC)[C@H](OC(C)=O)[C@]5(CC)C=CCN6CC[C@]43[C@@H]65)C2)C1 [Vinblastine sulfate] | 0.764 (active) |
| O=c1c(-c2ccc(O)cc2)coc2cc(O)ccc12 [Daidzein] | 0.0274 |
| CCOC(=O)C1=C[C@]2(CC)CCCN3CCc4c(n1c1ccccc41)[C@@H]32 [Vinpocetine] | -0.174 |
| C[n+]1cccc(C(=O)[O-])c1 [Trigonelline hydrochloride] | -0.14 |
